# In the supplement of paper PMC11417369:
# Whole data set: some 25,000 sequences, median “ln(normalized median fluorescence intensity)” near 9.7, cut for the highest 2% near 11. The list comes from a sample in which the highest values are over-represented; it also holds similar and randomly drawn sequences.
# System: PfAP2-HC AP2 domain (GST-tagged)
# Assay: gcPBM binding intensity (ln(normalized median fluorescence intensity)); higher = stronger DNA binding
# Outline: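 Plasmodium falciparum DNA-binding domains carrying a GST tag were expressed in E. coli and applied for 1 h, at about 25 μg on average, to an Agilent 4 × 180k array. The array held primer-extended double-stranded 36-bp intergenic genomic probes together with negative controls, and binding took place in 1× PBS with 1% milk, 0.2 mg/ml BSA, 0.5% salmon testes DNA and 0.03% Triton X-100. An Alexa488 anti-GST antibody detected bound protein, and the array was scanned at 488 nm. Binding intensity is taken as the highest Masliner-normalised natural-log median intensity across replicate spots of either probe orientation.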
row,Sequence,gcPBM binding intensity (ln)
1,CCCTTAATATAAAGCACACATATATATAATATATAT [CACACA_site4439],9.79
2,TATACACGCGGACACACACACACACGCAAAAAAAAA [CACACA_site6377],10.5
3,CACAAAAATAAACACACACACATATATATATATATA [CACACA_site4704],10.4
4,AACACGCGCAGACACACACACACACCCACATATATA [CACACA_site2205],10.6
5,AACAAATACAGACACACACACACACTAATAAAAAAA [CACACA_site8067],11.6
6,GAAATAATTTCATATACACACATATACATACATACA [CACACA_site1358],9.95
7,AAACATAAGAGACACACACACATATATAAATAAATA [CACACA_site7674],10.5
8,CGGTATTTTTTAATTTGTACGCATATACAATAATTA [XGTACX_site8603],9.54
9,ATAAACAGATCATATACATGCATATATGTAGAATAA [TGCATGCA_site157],9.82
10,TTATTTATCAAAAAATGTACAAAAATATATAAACAA [XGTACX_site940],9.6
11,ATATATAGGTTCCCTTTTCTTTTTTTTTTTTTTTTT [CACACA_negctrl_site1159],9.39
12,TTGGATTTTCCATAATGTACACATAAAAGTGTTACA [XGTACX_site4544],9.4
13,TTATAGAGCTTATTCACACATACATATGTATTTATA [CACACA_site5775],9.87
14,AATATAAATAAACACACACACATATATATATATATT [CACACA_site2906],11
15,ATTAAATACATTAACACACACACAAATATGTACATA [CACACA_site7372],11
16,TACTAAGAATTAATATAACAAAATAAAAAAAAAAAA [XGTACX_negctrl_site346],9.44
17,ATATATATTTATAATCGTACGTACCTAACAATACAA [XGTACX_site4510],9.62
18,AAAAAAATGAAACACACACACACATATATATATATA [CACACA_site1043],10.4
19,AAAACTTTTAGTTATACACACAACATAGAAAATATT [CACACA_site6287],9.84
20,TACATATATATATACACACATACATATATATACGCA [CACACA_site792],9.85
21,AAAGAAGGGAAACACACACACACACCCACAAAAAAA [CACACA_site3766],11.4
22,TTACAAATATTATAAAGTACAAACCAGTAGATTTTG [XGTACX_site2272],9.63
23,AATAAGTATACACATACACACACACCCAAAAAAAAA [CACACA_site8034],11
24,AAATGAATAAAATTTATTTATAAAAGAAAAATCACA [GTGCAC_negctrl_site225],9.57
25,TATTTCGTAATTTAATAATATACAAGAAATATATAT [XGTACX_negctrl_site143],9.4
26,TAAGTATACGCATACACACACACACCCAAAAAAAAA [CACACA_site425],10.4
27,TTTTTAAAAATATACACACACAGATATTATAGATAT [CACACA_site6511],10.1
28,TATATATATATATATACACACACACCCATATATATA [CACACA_site8812],10.3
